The nature of assay [1]: qHTS assay to identify aromatase inhibitors - cell viability counter screen (AID 743084).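 Also: cells stimulated with testosterone during compound exposure; nearly all actives have a fitted effect of over 55% in size.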 A general note: qHTS replaces the single test concentration by a dilution series.
The target of assay [2] is Aryl hydrocarbon receptor (Homo sapiens) (UniProt P35869). Description: qHTS assay to identify small molecule that activate the aryl hydrocarbon receptor (AhR) signaling pathway (AID 743085).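 Also: HG2L7.5c1 human HepG2 liver cells with stably integrated DRE-driven firefly reporter; series mostly up to about 70 µM; nearly all actives have a fitted effect of over 15% in size.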 The method in brief: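 Luminescence read-out: ONE-Glo reagent, 30 min at room temperature, in HG2L7.5c1 HepG2 reporter cells treated 24 h at 37C. Viability was measured beforehand by CellTiter-Fluor fluorescence after 30 min at 37C.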

Assay [3] is described as follows: qHTS assay to identify small molecule that activate the aryl hydrocarbon receptor (AhR) signaling pathway - cell viability counter screen (AID 743086). Also: series mostly up to about 70 µM; nearly all actives have a fitted effect of over 45% in size. In outline: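 Cytotoxicity counter screen: CellTiter-Fluor signal (30 min, 37 C) in 4000 HepG2 cells/well carrying the DRE-luciferase reporter, following 24 h compound exposure at 37 C.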
The nature of assay [4]: qHTS assay for small molecule agonists of the antioxidant response element (ARE) signaling pathway - cell viability counter screen (AID 743203; calls by dose curve; also: nearly all actives have a fitted effect of over 55% in size). The method in brief:
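Cytotoxicity was tested in parallel with the ARE reporter screen. ARE-bla HepG2 cells were exposed to compounds for 16 hrs, and viability was taken from CellTiter-Glo luminescence.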

Assay [5] in a line: qHTS assay for small molecule activators of the heat shock response signaling pathway - cell viability counter screen (AID 743209). Also: nearly all actives have a fitted effect of over 50% in size. In outline: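 Cytotoxicity counter screen run in parallel with the HSE beta-lactamase reporter, using the same wells. HeLa HSE-bla cells received compound for 5 h at 37 C; ATP-based CellTiter-Glo luminescence was measured after 30 min at room temperature.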

Assay [6] in a line: qHTS assay for small molecule activators of the heat shock response signaling pathway (AID 743210; active = well fitted activation curve with a large enough effect in the signal ratio in the repeat runs, with a control signal flat, not every such curve was filed as active; the % refers to the signal ratio;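 also: HeLa cells with beta-lactamase reporter driven by heat shock elements; series mostly up to about 63 µM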). The method in brief: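 Fluorescence from a cleaved B/G FRET substrate (2.5 h, room temp) reports HSE-driven beta-lactamase in HeLa cells treated 5 h at 37 C with DMSO-dissolved compounds.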
For assay [7], the target named is Bile acid receptor (Homo sapiens) (UniProt Q96RI1). As to the kind of experiment: qHTS assay to identify small molecule antagonists of the farnesoid-X-receptor (FXR) signaling pathway (AID 743217; active = well fitted inhibition curve with a large enough effect in the signal ratio in the repeat runs, not every such curve was filed as active; the % refers to the signal ratio). The method in brief:
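Cells carrying a UAS-driven beta-lactamase reporter (GeneBLAzer FXR-UAS-bla HEK 293T) were plated and rested 5 h at 37 °C. Compounds in DMSO were added alongside chenodeoxycholic acid agonist at 50 uM final and left 16 h at 37 °C before FRET substrate readout.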

For assay [8] the target is unchanged. As to the kind of experiment: qHTS assay to identify small molecule agonists of the farnesoid-X-receptor (FXR) signaling pathway (AID 743220; active = well fitted activation curve with a large enough effect in the signal ratio in the repeat runs, not every such curve was filed as active; the % refers to the signal ratio). The method in brief: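 FXR-UAS-bla HEK 293T cells carrying a UAS-driven beta-lactamase reporter were plated for 5 h at 37C/5% CO2, then exposed to DMSO-dissolved Tox21 10K compounds for 16 h at 37C. A LiveBLAzer B/G FRET substrate was loaded for 2 h at room temperature before fluorescence reading.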

A short description of assay [9]: qHTS assay to identify small molecule antagonists of the farnesoid-X-receptor (FXR) signaling pathway - cell viability counter screen (AID 743221; active = well fitted cell-killing curve with a large enough effect in the repeat runs, not every such curve was filed as active; also: nearly all actives have a fitted effect of over 50% in size). The method in brief: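 HEK 293T FXR-bla cells, 5 h pre-incubation; compound + CDCA 50 uM final, 16 h, 37 C; beta-lactamase FRET read first, then CellTiter-Glo luminescence, 30 min RT.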
Assay [10] deals with Vitamin D3 receptor (Homo sapiens) (UniProt P11473). Description: qHTS assay to identify small molecule antagonists of the vitamin D receptor (VDR) signaling pathway (AID 743223; active = well fitted inhibition curve with a large enough effect in the signal ratio in the repeat runs, not every such curve was filed as active; the % refers to the signal ratio). The method in brief:
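Beta-lactamase reporter read-out: FRET substrate fluorescence after 2 h at room temperature, following 16 h exposure of VDR-bla cells to test compound plus 3 nM (final) 1alpha,25-dihydroxyvitamin D3 agonist at 37C.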

Assay [11] deals with Peroxisome proliferator-activated receptor gamma (Homo sapiens) (UniProt P37231). Description: qHTS assay to identify small molecule agonists of the peroxisome proliferator-activated receptor gamma (PPARg) signaling pathway (AID 743094; active = well fitted activation curve with a large enough effect in the signal ratio in the repeat runs, not every such curve was filed as active; the % refers to the signal ratio). In outline: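 Cells from the PPARg UAS-bla HEK293H line are plated and incubated 5 h at 37C. Compounds in DMSO are pinned in and left 17 h at 37C. LiveBLAzer B/G substrate is then added for 1 h at room temperature before fluorescence is measured.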

For assay [12] the target is unchanged. Description: qHTS assay to identify small molecule antagonists of the peroxisome proliferator-activated receptor gamma (PPARg) signaling pathway (AID 743191; calls by dose curve; also: series mostly up to about 63 µM; nearly all actives have a fitted effect of over 30% in size). The method in brief:
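Beta-lactamase reporter under UAS control in HEK293H PPARg-bla cells; compound treatment 17 h at 37C. Read-out: fluorescence intensity after 1 h room-temperature incubation with LiveBLAzer B/G FRET substrate.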

Assay [13] can be described thus: qHTS assay to identify small molecule antagonists of the peroxisome proliferator-activated receptor gamma (PPARg) signaling pathway - cell viability counter screen (AID 743194). Also: nearly all actives have a fitted effect of over 55% in size. In outline:
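Viability was measured as CellTiter-Glo luminescence in GeneBLAzer PPARg UAS-bla HEK293H cells. These cells had been exposed 17 h at 37 C to compounds together with rosiglitazone at 50 nM final, with the beta-lactamase readout taken in the same wells.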

Assay [14] can be described thus: qHTS assay to identify small molecule agonists of the peroxisome proliferator-activated receptor delta (PPARd) signaling pathway - cell viability counter screen (AID 743211). Also: nearly all actives have a fitted effect of over 55% in size. In outline: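 Read-out: CellTiter-Glo luminescence, 30 min RT, measured in the same wells as the beta-lactamase reporter. Cells: GeneBLAzer PPAR delta UAS-bla HEK293H, 3000 cells/well, compound exposure 17 h at 37C.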

Assay [15] concerns the target Peroxisome proliferator-activated receptor delta (Homo sapiens) (UniProt Q03181). Description: qHTS assay to identify small molecule agonists of the peroxisome proliferator-activated receptor delta (PPARd) signaling pathway (AID 743212; calls by dose curve). In outline:
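Steps: seed PPARd-bla HEK293H cells; incubate 5 h, 37 C, 5% CO2; add compounds in DMSO; incubate, 37 C; add LiveBLAzer B/G FRET substrate; hold 2 h at room temperature; measure fluorescence.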

The nature of assay [16]: qHTS assay to identify small molecule antagonists of the peroxisome proliferator-activated receptor delta (PPARd) signaling pathway - cell viability counter screen (AID 743213). Also: nearly all actives have a fitted effect of over 50% in size. The method in brief:
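Luminescence from CellTiter-Glo, added after the bla read and incubated 30 min at room temperature, gives viability of HEK293H PPARd-bla cells exposed to compounds for 17 h at 37 C with 300 nM L165041.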

Assay [17] concerns the target Peroxisome proliferator-activated receptor delta (Homo sapiens) (UniProt Q03181). Description: qHTS assay to identify small molecule antagonists of the peroxisome proliferator-activated receptor delta (PPARd) signaling pathway (AID 743215; active = well fitted inhibition curve with a large enough effect in the signal ratio in the repeat runs, not every such curve was filed as active; the % refers to the signal ratio;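 also: cells stimulated with agonist L165041 at 300 nM final during compound exposure; series mostly up to about 62 µM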). In outline:
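Cells: HEK293H with a UAS-driven beta-lactamase reporter responsive to PPARd. Compounds were co-added with L165041 (300 nM, final) and incubated 17 h at 37 C before a 2 h room-temperature FRET substrate step and fluorescence reading.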

The nature of assay [18]: qHTS assay to identify small molecule agonists of the farnesoid-X-receptor (FXR) signaling pathway - cell viability counter screen (AID 743218). Also: nearly all actives have a fitted effect of over 45% in size. Also: potency is read from the fitted curve at half-maximal effect. The method in brief: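 Cells were seeded, left 5 h at 37 C and 5% CO2, then dosed with compound in DMSO for 16 h. After the beta-lactamase FRET read, CellTiter-Glo was added and luminescence measured 30 min later.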
Assay [19] addresses Vitamin D3 receptor (Homo sapiens) (UniProt P11473). Description: qHTS assay to identify small molecule agonists of the vitamin D receptor (VDR) signaling pathway (AID 743222; calls by dose curve). The method in brief:
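Cells carrying a VDR-driven beta-lactamase reporter are seeded at 2,000 per well and rested 4 h. Compounds in DMSO are added for 16 h at 37C, and FRET substrate fluorescence is measured after 2 h at room temperature.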

Assay [20] in a line: qHTS assay for small molecule agonists of the antioxidant response element (ARE) signaling pathway (AID 743202; active = well fitted activation curve with a large enough effect in the signal ratio in the repeat runs, not every such curve was filed as active; the % refers to the signal ratio). The method in brief: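 Beta-lactamase reporter activity, read as fluorescence intensity, reflects ARE/Nrf2 pathway induction in HepG2 cells after 16 h compound exposure at 37 C; substrate loading was 2 h at room temperature.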

Results filed as inconclusive are left out. The source made the active and inactive calls. Unless noted, calls follow the shape of the dose curve; as a rule, active = well fitted curve in the direction sought with a large enough effect in the repeat runs; inconclusive = weak or mixed curves; inactive = no such curve, though single readings can be large; an effect the other way counts as inactive or inconclusive.

Chain of Bile acid receptor (Homo sapiens) (Q96RI1 whole entry, looked up): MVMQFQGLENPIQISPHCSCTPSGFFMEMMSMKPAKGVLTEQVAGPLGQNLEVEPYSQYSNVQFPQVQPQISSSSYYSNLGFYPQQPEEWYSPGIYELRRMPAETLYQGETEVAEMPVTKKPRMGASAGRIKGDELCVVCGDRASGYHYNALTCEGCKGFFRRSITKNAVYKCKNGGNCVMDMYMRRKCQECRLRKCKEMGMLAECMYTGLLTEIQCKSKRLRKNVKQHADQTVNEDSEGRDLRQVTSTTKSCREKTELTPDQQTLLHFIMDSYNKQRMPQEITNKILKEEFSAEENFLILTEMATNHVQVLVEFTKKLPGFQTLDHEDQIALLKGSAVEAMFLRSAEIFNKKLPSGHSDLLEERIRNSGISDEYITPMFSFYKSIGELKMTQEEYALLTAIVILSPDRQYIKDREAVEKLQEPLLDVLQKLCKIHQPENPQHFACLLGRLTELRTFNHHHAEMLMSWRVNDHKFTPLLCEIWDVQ
Chain of Vitamin D3 receptor (Homo sapiens) (P11473 whole entry, looked up): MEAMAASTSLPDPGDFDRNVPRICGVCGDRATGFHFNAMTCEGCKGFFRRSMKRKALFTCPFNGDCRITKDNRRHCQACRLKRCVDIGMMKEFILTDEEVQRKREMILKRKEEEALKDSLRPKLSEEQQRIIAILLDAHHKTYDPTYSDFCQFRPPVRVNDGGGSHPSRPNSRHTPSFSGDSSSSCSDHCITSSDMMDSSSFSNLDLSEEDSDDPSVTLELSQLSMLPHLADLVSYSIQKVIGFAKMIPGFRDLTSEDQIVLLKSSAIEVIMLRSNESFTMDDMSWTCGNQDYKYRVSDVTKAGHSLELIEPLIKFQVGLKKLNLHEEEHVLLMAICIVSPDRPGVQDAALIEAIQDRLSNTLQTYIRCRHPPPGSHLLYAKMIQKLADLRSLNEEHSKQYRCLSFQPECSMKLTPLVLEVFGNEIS
Chain of Aryl hydrocarbon receptor (Homo sapiens) (P35869 whole entry, looked up): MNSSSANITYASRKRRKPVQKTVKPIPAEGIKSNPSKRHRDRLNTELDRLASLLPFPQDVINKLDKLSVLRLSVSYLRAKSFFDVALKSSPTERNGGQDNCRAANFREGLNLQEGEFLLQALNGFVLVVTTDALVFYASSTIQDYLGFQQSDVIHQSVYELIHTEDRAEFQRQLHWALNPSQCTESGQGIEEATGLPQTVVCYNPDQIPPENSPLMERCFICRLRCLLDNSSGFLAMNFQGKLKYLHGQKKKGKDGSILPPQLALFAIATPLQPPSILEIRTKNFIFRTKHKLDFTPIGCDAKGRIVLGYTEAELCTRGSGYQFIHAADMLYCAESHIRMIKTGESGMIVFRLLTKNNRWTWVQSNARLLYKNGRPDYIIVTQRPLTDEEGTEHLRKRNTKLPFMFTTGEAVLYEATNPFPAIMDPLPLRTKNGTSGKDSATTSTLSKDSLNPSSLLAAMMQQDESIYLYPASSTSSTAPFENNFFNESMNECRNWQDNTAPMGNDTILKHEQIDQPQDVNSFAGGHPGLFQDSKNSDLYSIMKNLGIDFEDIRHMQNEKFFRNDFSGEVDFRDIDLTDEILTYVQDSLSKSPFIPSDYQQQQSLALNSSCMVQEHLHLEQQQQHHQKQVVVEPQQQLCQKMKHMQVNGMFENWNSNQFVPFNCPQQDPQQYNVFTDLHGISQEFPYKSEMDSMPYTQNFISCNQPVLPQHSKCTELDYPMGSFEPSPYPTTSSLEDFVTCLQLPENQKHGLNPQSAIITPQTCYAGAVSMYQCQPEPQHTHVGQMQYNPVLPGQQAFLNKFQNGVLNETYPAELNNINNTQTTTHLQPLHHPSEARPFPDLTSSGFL
Chain of Peroxisome proliferator-activated receptor gamma (Homo sapiens) (P37231 whole entry, looked up): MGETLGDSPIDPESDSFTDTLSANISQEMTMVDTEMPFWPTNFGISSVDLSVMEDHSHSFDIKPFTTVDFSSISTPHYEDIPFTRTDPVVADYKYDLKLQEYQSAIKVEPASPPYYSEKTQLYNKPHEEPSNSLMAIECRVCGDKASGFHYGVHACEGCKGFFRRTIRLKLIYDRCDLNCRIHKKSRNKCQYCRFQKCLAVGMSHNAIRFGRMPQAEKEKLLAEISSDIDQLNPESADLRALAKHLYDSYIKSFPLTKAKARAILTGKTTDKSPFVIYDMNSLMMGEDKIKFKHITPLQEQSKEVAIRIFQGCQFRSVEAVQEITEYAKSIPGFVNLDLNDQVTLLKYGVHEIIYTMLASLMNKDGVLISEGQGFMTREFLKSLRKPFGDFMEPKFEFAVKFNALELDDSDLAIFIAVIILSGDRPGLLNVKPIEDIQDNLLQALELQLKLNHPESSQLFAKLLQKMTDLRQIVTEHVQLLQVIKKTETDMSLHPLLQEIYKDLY
Chain of Peroxisome proliferator-activated receptor delta (Homo sapiens) (Q03181 whole entry, looked up): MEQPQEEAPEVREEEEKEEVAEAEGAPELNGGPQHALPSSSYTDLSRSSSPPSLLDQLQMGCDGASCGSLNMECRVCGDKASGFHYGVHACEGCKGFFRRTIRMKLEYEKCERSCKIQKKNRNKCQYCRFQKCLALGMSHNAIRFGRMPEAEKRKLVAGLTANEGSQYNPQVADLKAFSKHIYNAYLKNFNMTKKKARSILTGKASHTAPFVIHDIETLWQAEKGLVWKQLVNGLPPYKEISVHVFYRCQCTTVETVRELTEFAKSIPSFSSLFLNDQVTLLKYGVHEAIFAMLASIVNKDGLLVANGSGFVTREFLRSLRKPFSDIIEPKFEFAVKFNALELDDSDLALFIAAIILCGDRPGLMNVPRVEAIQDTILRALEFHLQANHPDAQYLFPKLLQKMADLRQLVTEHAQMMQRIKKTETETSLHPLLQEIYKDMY

For `O=C(O)c1cc(C(=O)O)c(C(=O)O)cc1C(=O)O`, the Potency result in assay [1], in assay [2], in assay [3], in assay [4] and in [9] was “inactive” in each case. The compound was classed as inactive in assay [5], in assay [6], in assay [7], in assay [8] and in [10].

Regarding `Clc1ccccc1-c1nc(-c2ccncc2)no1`, the Potency entry in [1], in [3], in assay [11], in assay [12], in assay [13] and in assay [4] was “inactive” throughout. The Potency entry in assay [14], in [15], in [16], in assay [18] and in assay [9] was “inactive” in each case. For the same compound, the compound was classed as inactive in assay [5], in assay [6], in assay [17], in [7] and in assay [8].

For the compound `Cc1cc(C)c(C)c(O)c1`, the Potency entry in assay [1], in assay [3], in assay [11], in [12], in [13] and in [4] was “inactive” each time. Also, the Potency entry in assay [14], in assay [15] and in [18] was “inactive” each time. For the same compound, the compound was called inactive in assay [5], in assay [6], in assay [17], in assay [19] and in [10].

On to `Cc1nc2sccn2c(=O)c1CCN1CCC(=C(c2ccc(F)cc2)c2ccc(F)cc2)CC1`, for which the Potency result in assay [1], in assay [2], in [13], in assay [4], in [14] and in assay [15] was “inactive” throughout. The Potency result in assay [9] is “inactive”. Moreover, the result in [6] was inactive. Besides, the Potency in assay [18] is 26.6 µM (active).

Regarding `O=C1OC(=O)C2CC=CCC12` (stereo not drawn), the Potency result in assay [1], in assay [3], in assay [11], in assay [12], in [13] and in assay [20] was “inactive” throughout. The Potency result in assay [4], in [14], in assay [15] and in assay [16] was “inactive” throughout. Besides, the outcome in assay [5], in assay [17], in assay [19] and in [10] was inactive.

As to `O=C(c1ccc(Cl)cc1)c1ccc(Cl)cc1`, the Potency result in assay [1], in assay [3], in [11], in assay [12], in assay [13] and in assay [20] was “inactive” throughout. Moreover, the Potency result in assay [4], in assay [15], in assay [16], in assay [18] and in [9] was “inactive” each time. In addition, the compound was called inactive in assay [5], in assay [17] and in [10].

Take `C/C=C1\[C@H]2C=C(C)C[C@]1(N)c1ccc(=O)[nH]c1C2`: the Potency result in assay [1], in [3], in assay [11], in assay [12], in assay [20] and in assay [4] was “inactive” each time. In addition, the Potency entry in [14], in assay [15], in [16], in assay [18] and in assay [9] was “inactive” throughout. Moreover, the outcome in assay [5], in assay [6], in assay [17], in assay [7] and in assay [8] was inactive.

Consider `CC1(C)CC(O)CC(C)(C)N1[O]`, for which the Potency entry in assay [1], in [3], in assay [11], in assay [12], in assay [13] and in assay [20] was “inactive” throughout. In addition, the Potency result in assay [4], in assay [15], in assay [16] and in assay [18] was “inactive” each time. Also, the outcome in assay [5], in assay [6], in assay [17], in assay [7], in assay [8] and in assay [19] was inactive. The result in assay [10] was inactive.

Consider `CCOCCn1c(N2CCCN(C)CC2)nc2ccccc21`, for which the Potency result in [1], in assay [2], in assay [3], in assay [20], in assay [4] and in assay [14] was “inactive” in each case. The Potency result in assay [15], in assay [16] and in [9] was “inactive” each time. In addition, the compound was classed as inactive in assay [5], in [6], in assay [17] and in assay [10].

Values taken from PubChem BioAssay (Tox21).
